# Compound activity deposited in PubChem BioAssay by several laboratories.
# SENP7 block: SENP7 protease inhibitors, primary screen, biochemical, luminescence, uHTS. Sentrin-specific protease 7 (Homo sapiens), Q9BQF6. recombinant SENP7, Z-RLRGG-aminoluciferin luminescence, 40 min. inhibition, % at 5 µM. 330,000 tested, 1.5% active. AID 434973, 2010;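 active = inhibition above about 50% at the single test dose, limit read from the data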;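 also: plate controls were DMSO with enzyme for no effect and no enzyme buffer wells for full effect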
# SENP8 block-1: human SENP8 protease inhibitors, primary screen, biochemical, fluorescence, Nedd8 protein substrate, uHTS; recombinant SENP8; 360,000 tested, 0.64% active; inhibition, % at 20 µM; Sentrin-specific protease 8 (Homo sapiens), Q96LD8; in the data active = inhibition mostly above about 40%, no sharp cut-off; inactive = mostly below about 27%
# Platelet DG rel: inhibitors of platelet dense granule secretion, primary screen, cell-based, MLPCN, human platelets; human platelet-rich plasma, SFLLRN dense granule ATP release, luminescence; inhibition, %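 (compounds screened at 7.5 µM in platelet-rich plasma)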; 300,000 tested, 0.22% active;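 active = mean replicate score, as percent of positive control, at or above 50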
# SENP6 inh: SENP6 protease inhibitors, primary screen, biochemical, luminescence, uHTS; Sentrin-specific protease 6 (Homo sapiens), Q9GZR1; Recombinant SENP6 catalytic domain, aminoluciferin luminescence; inhibition, % at 10 µM; 330,000 tested, 1.8% active; AID 2599, 2010;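 active = inhibition above about 50% at the single tested dose, limit read from the data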;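 also: plate controls were DMSO wells with enzyme for no effect and DMSO wells lacking enzyme for full effect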
# Target sequence (Q9GZR1 628-1112 limits assumed): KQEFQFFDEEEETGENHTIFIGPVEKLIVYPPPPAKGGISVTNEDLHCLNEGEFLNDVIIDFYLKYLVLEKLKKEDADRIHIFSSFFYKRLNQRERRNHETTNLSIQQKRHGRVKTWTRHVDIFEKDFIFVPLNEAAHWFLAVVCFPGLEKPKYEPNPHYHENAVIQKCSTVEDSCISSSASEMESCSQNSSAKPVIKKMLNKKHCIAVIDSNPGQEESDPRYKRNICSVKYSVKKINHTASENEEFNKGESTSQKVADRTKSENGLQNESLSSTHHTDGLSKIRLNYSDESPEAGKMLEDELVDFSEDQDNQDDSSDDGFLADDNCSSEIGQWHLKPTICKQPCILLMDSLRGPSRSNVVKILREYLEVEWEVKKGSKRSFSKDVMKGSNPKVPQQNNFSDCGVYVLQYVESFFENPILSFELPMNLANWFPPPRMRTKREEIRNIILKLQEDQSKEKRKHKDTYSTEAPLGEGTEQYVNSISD
# SENP8 block-2: SENP8 protease inhibitors, primary screen, biochemical, luminescence | 330,000 tested, 1.2% active | inhibition, % at 10 µM | purified SENP8, Z-RLRGG-aminoluciferin cleavage | AID 2540, 2010 | Sentrin-specific protease 8 (Homo sapiens), Q96LD8; in the data active = inhibition above about 50%
# SENP8 confirm: SENP8 protease inhibitors, retest, confirmation, biochemical, luminescence, single concentration | inhibition, % at 12.5 µM | 6,200 tested, 40% active | shares compounds with SENP7 block | AID 488912, 2010 | Recombinant SENP8, Z-RLRGG-aminoluciferin luminescence, 60 min;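 active = mean inhibition across replicates above about 50%, limit read from the data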
# SENP6 conf: SENP6 protease inhibitors, confirmation, biochemical, luminescence, single concentration; shares compounds with SENP7 block; recombinant SENP6, Z-RLRGG-aminoluciferin luminescence; inhibition, % at 12.5 µM; 6,200 tested, 58% active; AID 488915, 2010
# SENP7 confirm: SENP7 protease inhibitors, retest, confirmation, biochemical, luminescence, single concentration; shares compounds with SENP7 block; AID 488917, 2010; inhibition, % at 12.5 µM; recombinant SENP7, Z-RLRGG-aminoluciferin luminescence, 40 min; 6,200 tested, 69% active
# Casp3 SENP sel: caspase-3 protease inhibitors, confirmation, selectivity assay for SENP inhibitor project, biochemical, single concentration; shares compounds with SENP7 block; purified caspase-3, Z-DEVD-aminoluciferin luminescence, 60 min; inhibition, % at 12.5 µM; 6,200 tested, 60% active; AID 488918, 2010;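 active = mean inhibition above about 50%, limit read from the data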;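 also: plate controls were enzyme with DMSO for no effect and wells without caspase-3 for full effect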
# Target sequence (P42574 28-227 limits assumed): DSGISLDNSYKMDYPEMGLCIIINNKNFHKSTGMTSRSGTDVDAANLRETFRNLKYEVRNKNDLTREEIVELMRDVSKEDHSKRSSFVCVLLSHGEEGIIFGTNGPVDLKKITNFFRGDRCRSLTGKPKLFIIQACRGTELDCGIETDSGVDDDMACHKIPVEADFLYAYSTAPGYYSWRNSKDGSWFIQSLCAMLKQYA
# Luc interf: interferes with luciferase luminescence in SENP counter-screen | shares compounds with SENP7 block | Pre-incubated SENP8/Z-RLRGG-aminoluciferin, luciferase luminescence interference | inhibition, % at 12.5 µM | 6,200 tested, 39% active | AID 488919;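 active = mean inhibition above about 50% when retested at one dose, limit read from the data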;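 also: plate controls were DMSO wells with completed reaction for no effect and substrate without enzyme for full effect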
# * = called active by the depositor; i = inactive; . = no result given. Hits are enriched below; roughly 2.4% of the tested compounds scored in any of these assays.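 The calls were made as follows, unless noted: active = mean inhibition above about 50% in the one-dose retest (limit read from the data); inactive = the rest.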
SMILES,SENP7 block,SENP8 block-1,Platelet DG rel,SENP6 inh,SENP8 block-2,SENP8 confirm,SENP6 conf,SENP7 confirm,Casp3 SENP sel,Luc interf
CC(C)CC1Nc2ncnc(N3CCCCC3)c2N(Cc2ccc(Br)cc2)C1=O (stereo not given),-6.5,-18.8,2.1,2.5,4.6,.,.,.,.,.
Cc1ccc(C(C)C)c(OCC(=O)OCC(=O)NC2CCS(=O)(=O)C2)c1 (stereo not given),-0.9,15.2,3.1,-3.7,-10.1,.,.,.,.,.
Clc1cccc(-c2nc(-c3ccc(-c4nn[nH]n4)cc3)no2)c1,79.2*,13.5,.,99.3*,94.7*,96.9*,97.2*,100.3*,83.3*,88.9*
COc1cccc(OCCN2CCN(c3ncnc4c3cnn4-c3ccccc3)CC2)c1,-4.6,-44.4,0.7,-5.4,1.7,.,.,.,.,.
Cc1ccc(S/C=C\C(=O)c2ccccc2)cc1,92.4*,15.3,20.2,86.8*,81.7*,5.9,90.1*,79.2*,64.5*,55.3*
CCCNC(=O)C1CC(=O)N(c2ccc(OCc3ccc(F)cc3)cc2)C1 (stereo not given),87.7*,6.2,17.2,86.8*,87.2*,43.7,55.9*,70.9*,94.4*,15.2
O=C1C(c2ccccc2)=[N+]([O-])c2ccccc21,45.5,i,7.2,64.2*,22.7,55.0*,68.9*,74.9*,61.4*,27.4
CCN1C(=O)/C(=C/C=C2/SCCN2C)SC1=S,76.5*,46.8*,14.4,80.0*,47.8,-0.5,12.8,9.9,16.2,4.9
COc1cc(OC)cc(C(=O)OCC(=O)c2cc(C)n(CC3CCCO3)c2C)c1 (stereo not given),21.7,0.2,.,68.0*,47.9,57.4*,49.1,78.8*,52.8*,3.4
Oc1ccc(/C=N/Nc2cc(N3CCCC3)nc(N3CCCC3)n2)cc1,77.6*,3.6,-13.7,48.9,35.7,10.6,61.0*,78.8*,10.0,6.9
CCN(CC)C(=S)Nc1ccc(Cl)c(Cl)c1,2.3,13.8,11.5,0.1,-6.0,.,.,.,.,.
CCOc1ccc(-c2ccc(SCC(=O)Nc3nnc(CC)s3)nn2)cc1,2.4,13.1,.,8.1,11.0,.,.,.,.,.
CN1C(=O)CSc2ccc(NC(=O)N3CCc4ccccc43)cc21,46.4,1.8,-4.2,59.2*,47.3,56.9*,53.8*,84.6*,61.8*,52.7*
CCc1nccn1CCC(=O)NC1CC(C)(C)Cc2c1cnn2-c1cccc(F)c1 (stereo not given),6.9,-7.5,-9.0,0.7,-1.2,.,.,.,.,.
O=C(Nc1ccccc1)N1CC=C(c2ccc(F)cc2)CC1,34.6,-20.9,13.9,51.5*,0.3,24.7,18.4,58.8*,30.1,42.3
O=C1Nc2ccccc2N(O)N1c1cc(-c2cccc(Cl)c2)no1,60.4*,11.7,7.5,38.7,57.5*,83.3*,80.3*,93.1*,88.3*,80.8*
Cc1ccc(NC2=CC(=O)C(=O)c3ccccc32)cc1,35.6,-133.8,4.5,66.1*,55.1*,16.4,66.3*,33.4,7.9,4.5
Cc1cccc(C(=O)Nc2nc3ccc(S(C)(=O)=O)cc3s2)c1,74.1*,-80.8,32.1,75.1*,63.3*,6.9,42.4,88.0*,77.8*,-1.8
CCOc1ccc(-c2nnn(CC(=O)Nc3ccccc3OC)n2)cc1OCC,62.6*,28.2,-7.7,-4.7,6.8,-7.6,-2.0,-1.1,7.4,3.1
Cc1nc(-c2ccc(Cl)cc2)sc1C(=O)O,77.0*,1.1,0.5,81.4*,84.8*,94.8*,94.7*,100.9*,88.4*,92.6*
Fc1ccc2cc(-c3cccnc3)ncc2c1,5.2,-18.2,.,-7.1,5.3,.,.,.,.,.
O=C(C=Cc1cccs1)c1cccs1,.,2.7,.,.,.,.,.,.,.,.
COc1ccc(/C=C/C(=O)c2ccc3c(c2)OCO3)c(OC)c1,83.4*,-111.9,24.7,84.1*,44.5,87.2*,77.7*,93.9*,49.6,65.8*
Cc1ccc(NC2=C(Cl)C(=O)c3ccccc3C2=O)cc1,.,1.5,1.5,.,.,.,.,.,.,.
C/C(=N/NC(=O)c1cccs1)c1c(C)[nH]n(-c2nc3ccccc3s2)c1=O,99.2*,-372.3,10.1,96.7*,92.8*,90.3*,81.1*,93.8*,97.8*,66.5*
SMILES,SENP7 block,SENP8 block-1,Platelet DG rel,SENP6 inh,SENP8 block-2,SENP8 confirm,SENP6 conf,SENP7 confirm,Casp3 SENP sel,Luc interf
COc1ccccc1-c1cc2c(c3c1ccn3C)C1CCC2C1 (stereo not given),.,-163.1,.,.,.,.,.,.,.,.
CCC(C)c1ccccc1N1CC(C(=O)NCCCn2nc(C)cc2C)CC1=O (stereo not given),3.5,7.5,.,-4.2,5.5,.,.,.,.,.
Cc1ccc(C(=O)Nc2cccc(C(=O)N3CCOCC3)c2)cc1,0.6,9.0,-0.4,-2.2,-0.7,.,.,.,.,.
COc1cccc(C(=O)OCn2nnc3ccccc3c2=O)c1OC,-4.1,10.6,2.5,-20.3,6.7,.,.,.,.,.
C/C(=N/OC(=O)c1ccc(C(F)(F)F)cc1)c1oc(C)nc1C,91.3*,20.1,16.1,83.7*,71.6*,77.5*,79.4*,97.2*,85.8*,56.8*
CC(O)c1ccc(Oc2cnccn2)cc1 (stereo not given),1.8,9.5,-4.8,-18.9,0.7,.,.,.,.,.
CC(C)CCOCC(=O)Nc1cccc(C(=O)O)c1,40.8,6.9,-4.5,58.3*,9.4,38.2,35.1,73.0*,18.3,62.0*
CC(=O)Nc1ccc(NC(=O)Nc2ccc3c(c2)N(C)C(=O)CS3)cc1,-0.3,8.3,-3.2,2.3,-4.4,.,.,.,.,.
COc1ccc(CCNC(=O)COC(=O)c2ccc(C)s2)cc1,-5.2,1.5,.,0.1,-9.7,.,.,.,.,.
O=C(N/N=C/c1ccncc1)c1cccs1,2.3,8.9,-0.2,9.2,-14.1,.,.,.,.,.
